Measurements published in PubChem BioAssay (Tox21).
Results filed as inconclusive are left out. A call without a number means that no potency is given here. Activity calls are given as the source filed them. The call rests on the fitted dose curve; in most records, active means well fitted cell-killing curve with a large enough effect in the repeat runs; inconclusive means weak or mixed curves, or effect the other way; inactive means flat fitted curve, though single readings scatter.

Experiments:
[1] = cAMP Responsive Elements (CRE) small molecule antagonists, cell-based qHTS assay: qHTS cell viability counter screen (AID 2060913); further: nearly all actives have a fitted effect of over 40% in size
Method in brief: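 CRE-bla HEK293T cells were seeded in assay medium with 10% dialyzed FBS, incubated 18 hrs at 37 C, then exposed to compounds plus 0.25 uM final NKH477 for 3 hrs. Viability was read by CellTiter-Glo luminescence after 30 min, in the same wells.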

[2] = cAMP Responsive Elements (CRE) small molecule agonists, cell-based qHTS assay: qHTS cell viability counter screen (AID 2060914);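 further: viability read after 3 h of compound exposure; nearly all actives have a fitted effect of over 50% in size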
Method in brief: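 CRE-bla HEK 293T cells, plated 18 h at 37 °C, were exposed to compounds for 3 h at 37 °C/5% CO2. Viability was then measured in the same wells by CellTiter-Glo luminescence after 30 min at room temperature.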

SMILES	Potency [1]	Potency [2]
CCCCC[Si](OCC)(OCC)OCC	inactive	inactive
NCCCOCCOCCOCCCN	inactive	inactive
CCCCCC=CCC=CCCCCCCCC(=O)OCC	inactive	inactive
COC(C)(C)CCCC(C)CC=O (stereo not given)	inactive	inactive
CO[C@H]1C=CO[C@@]2(C)Oc3c(C)c(O)c4c(O)c(c5c(c4c3C2=O)=NC2(CCN(CC(C)C)CC2)N=5)NC(=O)/C(C)=C\C=C/[C@H](C)[C@H](O)[C@@H](C)[C@@H](O)[C@@H](C)[C@H](OC(C)=O)[C@@H]1C	inactive	inactive
c1ccc(CNc2ncnc3c2ncn3C2CCCCO2)cc1 (stereo not given)	inactive	inactive
COc1cc([C@H]2Oc3cc([C@H]4Oc5cc(O)cc(O)c5C(=O)[C@@H]4O)ccc3O[C@@H]2CO)ccc1O	inactive	inactive
CCCOC(=O)CC	inactive	inactive
C[N+](C)(C)CCCCCC[N+](C)(C)C	inactive	inactive
CC(O)CCCCn1c(=O)c2c(ncn2C)n(C)c1=O (stereo not given)	inactive	inactive
Cc1ccc(N(C)C)cc1	inactive	inactive
O=C1c2ccccc2C(=O)N1CCl	inactive	inactive
Cc1cc(S(=O)(=O)O)ccc1N=Nc1c(O)ccc2ccccc12	inactive	inactive
CC(C)CC(=O)N[C@H](C(=O)N[C@H](C(=O)N[C@@H](CC(C)C)[C@@H](O)CC(=O)N[C@@H](C)C(=O)N[C@@H](CC(C)C)[C@@H](O)CC(=O)O)C(C)C)C(C)C	inactive	inactive
CC1(C)S[C@@H]2[C@H](NC(=O)C(c3ccccc3)S(=O)(=O)O)C(=O)N2[C@H]1C(=O)O (stereo not given in full)	inactive	inactive
